Out of some 69,000 compounds screened, about 8,600 (12%) showed an effect of 50% or more. Shown is part of a subset that was picked to be rich in strong results.

The experiment concerns Plasmodium berghei. Put plainly: Screen against P. berghei liver stage (PbLuc), transformed with Luciferase, at 10uM. Particulars: tested at 10 uM. In kind it is functional, HepG2.
As to `CNC(=O)NC(=O)CCN1CCN(c2nccs2)CC1`, the INHIBITION is reported as 11.9%. Under `Cc1cc(C(N)=O)nc(C2(C)CCCN2Cc2cnn(C)c2)n1` (centres undefined) stands 18.3%; under `CC(C)c1nnc2n1CC(CNCc1ccsc1)CC2` (centres undefined), 5.85%; under `Cn1cccc1C(=O)N1CCCC(Cn2cc(CO)nn2)C1` (centres undefined), -2.39%.

As to `CNC(=O)[C@@H](c1ccccc1)N1CCC[C@H]1C(=O)NCc1cccnc1`, the INHIBITION turned out to be -1.12%. For `O=C(CNc1ccc(OC2CCOC2)cc1)NCc1ccco1` (centres undefined), the INHIBITION was -12.1%.

On to `Cc1ccc(CSc2nc(N)cc(NCCS(=O)(=O)N(C)C)n2)cc1`, for which the INHIBITION stood at 23.5%.

With `CCCn1ccnc1-c1nccn1CCC(N)=O`, the INHIBITION amounted to 29.8%. Take `COCCN1C[C@@H]2CC[C@H]1CN(C(=O)CCc1c(C)nn(C)c1C)C2`: the INHIBITION was 27.5%. Consider `COc1ccc(CNCc2c(C(C)C)nn(C)c2N(C)C)cn1`, for which the INHIBITION is on record as 19.2%. Under `CC(=O)N(Cc1noc(C2CC2)n1)C1CCN(CC2CCOCC2)C1` (centres undefined) stands 56.6%; under `Cc1cccc(C(=O)N2CCc3ncnc(C4CCOC4)c3CC2)n1` (centres undefined), 15.9%; under `Cn1c(Cn2ccnc2)nnc1C1CCN(C(=O)c2cccnc2)CC1`, -27.4%. Next, `Cc1ccc(CN2CCC3(CCCN(Cc4ccc(F)c(F)c4)C3)C2)o1` (centres undefined): 54.7%.

As for `COc1ccc(-c2nnc(C(C)N3CCOCC3)o2)cc1` (centres undefined), the INHIBITION worked out at 37.5%. Take `O=S(=O)(NCCn1ccc(-c2ccccn2)n1)C1CCCCC1`: the INHIBITION is 40%. Consider `Cc1cc(F)ccc1NS(=O)(=O)c1cc2c(c(C(=O)O)c1)OCCO2`, for which the INHIBITION came to 25.1%. Consider `Cc1cc(N(C)CC2COc3ccccc3O2)nc(C)n1` (centres undefined), for which the INHIBITION is listed as 83.5%. For `OC[C@H]1CN(C2Cc3ccccc3C2)C[C@H]1CN1CCC(O)CC1`, the INHIBITION is on record as 29.4%. Next, `CCc1nccn1-c1cncc(C2CCCN2Cc2ccccc2)n1` (centres undefined): 45.6%; `Cc1cnc(CN2CCN(C(C)c3nc(C4CC4)no3)CC2)cn1` (centres undefined): 24.7%. Under `CN(C)c1nc2c(c(N3CCC4(CCCNC4=O)C3)n1)CCCC2` (centres undefined) stands 42.2%; under `CSCC(C)(O)CNc1cccc(F)c1C#N` (centres undefined), 56.5%. With `CCn1ccnc1CN1CCN(CC(O)c2ccco2)CC1` (centres undefined), the INHIBITION turned out to be 10.55%. Next, `Cc1c(C(C)NC(=O)C2CCCCC2)cnn1C` (centres undefined): 8.12%. Under `Fc1ccc(C(NCc2nnc(-c3ccco3)o2)C2CCC2)cc1` (centres undefined) stands 82.3%; under `COc1cc(CNCc2ccnc(N3CCOCC3)c2)cc(OC)c1`, 19.2%. As for `CC1(c2ccc(Br)cc2)CC(=O)N(CCC(N)=O)C1=O` (centres undefined), the INHIBITION was -48.3%.

On to `CN(C)CCN1CCOCC2(C1)CN(Cc1ccco1)CCO2` (centres undefined), for which the INHIBITION worked out at 26.7%.

Take `Cc1cc(Br)c(O)c(-c2nc(N3CCOCC3)sc2C)c1`: the INHIBITION came to 33.7%. `Cc1ccc(CNC(=O)c2cc(C)n(C)n2)o1`: the INHIBITION is 35.75%. Under `Cc1nccn1CCC1CCCCN1C(=O)c1ccc2[nH]nnc2c1` (centres undefined) stands -5.29%; under `CC(=O)N1CC[C@H]2OCC[C@@H](C(=O)Nc3cccnc3C)[C@H]2C1`, -14.2%; under `CCc1nncn1CCNC(=O)N1CCN(Cc2ccccc2)CC1`, 35.3%. Under `COc1ccsc1C(=O)NCCNc1ccccc1` stands -33%; under `CC1CCN(C(=O)C2CCCN(C(=O)Nc3ccccn3)C2)CC1` (centres undefined), 89.6%.

For `c1cc(CNCc2ccnc(N3CCOCC3)c2)c2c(c1)OCCO2`, the INHIBITION amounted to 9.48%. Next, `FC(F)(F)c1cc(NCCCn2cccn2)nc(-c2cccnc2)n1`: 15.1%; `Cc1ccc(S(=O)(=O)N2C[C@H]3C[C@H](NC(=O)c4cc(C)no4)[C@H]3C2)cc1`: 5.11%. Next, `O=C(CSc1ncccn1)N1C[C@@H]2CC[C@H]1CN(Cc1ccncc1)C2`: 21.6%; `CCOc1ncccc1CNC(=O)N1CCCC1c1ccsc1` (centres undefined): 40.9%; `CSc1ccc(C(CN)N2CCc3sccc3C2)cc1` (centres undefined): 66.3%. Next, `C[C@H]1CN(C(=O)c2cccc(F)c2Cl)CCN1S(C)(=O)=O`: 61.1%; `CC(=O)N1CCN(c2cc(C3CCNCC3)ccn2)CC1`: 7.19%; `O=C1CNc2ncnc(Nc3cccc(Cn4cccn4)c3)c2N1`: 46.1%. As to `FC(F)(F)CCc1ccnc(N2CCN(Cc3ccccn3)CC2)n1`, the INHIBITION is given as 25.5%. For the compound `COc1c(CNCC(O)c2cccc(F)c2)c(C)nn1C` (centres undefined), the INHIBITION is recorded as -47.6%. For `CCCc1cc(C(=O)N2CC(c3ccncc3)C2)ccn1`, the INHIBITION is given as 8.64%. Next, `Cc1cc(C)n(CC2CCCN2C(=O)c2ccc3[nH]c(=O)[nH]c3c2)n1` (centres undefined): 16.3%.

Consider `O=C(O)c1cccc(N2CCC(Oc3cccc(F)c3)CC2)n1`, for which the INHIBITION was determined as 35%. With `O=C1CCCC2=Nc3nonc3NC(c3ccc(Cl)cc3Cl)C12` (centres undefined), the INHIBITION was 57.8%. Under `CC(=O)N1CCN([C@@H]2CC[C@@H](NC(=O)c3cc(C)cs3)[C@H]2O)CC1` stands 33.7%. As to `OCCN1CCN(CCOCC(F)(F)F)CC1`, the INHIBITION was 28.3%.

As for `O=C(c1cccs1)N1CC[C@H]2C[C@@H](c3nnc(C4CC4)o3)O[C@@H]2C1`, the INHIBITION worked out at 26.7%. Turning to `CCC(C(=O)N(C)Cc1cc(COC)[nH]n1)n1cccn1` (centres undefined), the INHIBITION was -29.2%.

Consider `CCC(=O)N1CCC[C@]2(C(=O)N(C)C)CN(c3ccccn3)C[C@@H]2C1`, for which the INHIBITION was 34.2%.

On to `CC(c1cccnc1)N(C)Cc1ccccn1` (centres undefined), for which the INHIBITION came out at 70.4%. As for `O=C(c1nc(COc2ccc3c(c2)OCO3)no1)N1CCCC1`, the INHIBITION stood at 13.4%. Under `COc1cc(Cl)ccc1C(=O)NCc1nncn1C` stands 52.3%; under `O=C(c1cc(C2CC2)on1)N1CCCC(n2cccn2)C1` (centres undefined), 27.65%. Regarding `CCN(C(=O)c1nc2c(s1)CCCN2S(C)(=O)=O)C(C)C`, the INHIBITION came to 4.68%. Next, `CN(CC1Cc2ccccc2CN1C)C(=O)CSc1ccccn1` (centres undefined): -4.91%; `CC(=O)NCc1nn(C)c2c1CN(Cc1ccsc1)C2`: 69.7%; `CC1CCN(CCCNS(=O)(=O)Cc2ccccc2F)CC1`: 26.9%. Under `CCc1ncncc1C(=O)N1CCN(Cc2ccco2)CC1` stands 50.4%; under `CC(NC(=O)NCCn1ccnc1)c1ccc2c(c1)OCCCO2` (centres undefined), -9.37%; under `CC(CN1CCOCC1)NC(=O)NCc1ccc(Cl)s1` (centres undefined), -34.7%.

For `CCN(Cc1cc(Cl)ccc1OC)Cc1nccn1C`, the INHIBITION stood at 15.3%. Under `CCc1c(C)nc2n(c1=O)CC(C(=O)Nc1ncccc1C)CS2` (centres undefined) stands -0.621%.

Values taken from ChEMBL document CHEMBL4513216, “Probing the Open Global Health Chemical Diversity Library for Multistage-Active Starting Points for Next-Generation Antimalarials” (ACS Infect Dis, 2020).
